PubChem BioAssay
Activity calls are given as the source filed them.

Columns and labels:
[1] = test system: Plasmodium falciparum Sir2 (PF13_0152, Sir2A); assay: pfSir2 binders on small-molecule microarrays, primary screen, biochemical, small-molecule microarray, 635 nm fluorescence (AID 1098); settings: small-molecule microarray binding, fluorescence 635 nm; higher = more signal;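 further: score merges spot fluorescence intensity with its signal-to-noise ratio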
[2] = small-molecule microarray binders of probe aDKK1, primary screen, biochemical, biotinylated probe, 635/667 nm fluorescence (AID 1099); settings: higher = more signal;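 further: score merges 667nm spot fluorescence with signal to noise across triplicate slides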
[3] = small-molecule microarray binders of probe aCHRDL2, primary screen, biochemical, biotinylated probe, 635/667 nm fluorescence (AID 1100); settings: higher = more signal
[4] = splicing luciferase reporter signal modulators, primary screen, spliceosome inhibition project, cell-based, HEK293, splice +/- reporter (AID 1101); settings: luminescence, 24 h, higher = more signal, called active from +8 up or from −8 down;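 further: HEK293 cells carrying a splicing-competent luciferase reporter gene; test concentration not given here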
[5] = target: Fibroblast growth factor 10 (Homo sapiens) (UniProt O15520); assay: FGF10 binders on small-molecule microarrays, primary screen, biochemical, small-molecule microarray, 635 nm fluorescence (AID 1102); settings: FGF10 binding, fluorescence 635 nm, higher = more signal
Chain of Fibroblast growth factor 10 (Homo sapiens) (O15520 whole entry, looked up): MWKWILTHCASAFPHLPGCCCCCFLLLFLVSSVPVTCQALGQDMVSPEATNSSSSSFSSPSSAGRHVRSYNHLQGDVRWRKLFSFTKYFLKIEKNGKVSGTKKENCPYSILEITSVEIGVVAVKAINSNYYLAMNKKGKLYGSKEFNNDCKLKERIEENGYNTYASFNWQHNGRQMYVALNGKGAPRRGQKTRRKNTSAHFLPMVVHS

[6] = test system: glycogen synthase kinase-3 (GSK3A per assay name; protocol says GSK3B); assay: GSK3 binders on small-molecule microarrays, primary screen, biochemical, small-molecule microarray, 635 nm fluorescence, GSK3A (AID 1103); settings: small-molecule microarray binding, fluorescence 635 nm; higher = more signal; further: the record names both GSK3A and GSK3B
[7] = target: Epidermal growth factor receptor (Homo sapiens) (UniProt P00533); assay: EGFR binders on small-molecule microarrays, primary screen, biochemical, small-molecule microarray, 635 nm fluorescence (AID 1104); settings: EGFR binding, higher = more signal;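 further: score merges 667 nm emission intensity with spot signal to noise over triplicate slides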
Chain of Epidermal growth factor receptor (Homo sapiens) (P00533 whole entry, looked up): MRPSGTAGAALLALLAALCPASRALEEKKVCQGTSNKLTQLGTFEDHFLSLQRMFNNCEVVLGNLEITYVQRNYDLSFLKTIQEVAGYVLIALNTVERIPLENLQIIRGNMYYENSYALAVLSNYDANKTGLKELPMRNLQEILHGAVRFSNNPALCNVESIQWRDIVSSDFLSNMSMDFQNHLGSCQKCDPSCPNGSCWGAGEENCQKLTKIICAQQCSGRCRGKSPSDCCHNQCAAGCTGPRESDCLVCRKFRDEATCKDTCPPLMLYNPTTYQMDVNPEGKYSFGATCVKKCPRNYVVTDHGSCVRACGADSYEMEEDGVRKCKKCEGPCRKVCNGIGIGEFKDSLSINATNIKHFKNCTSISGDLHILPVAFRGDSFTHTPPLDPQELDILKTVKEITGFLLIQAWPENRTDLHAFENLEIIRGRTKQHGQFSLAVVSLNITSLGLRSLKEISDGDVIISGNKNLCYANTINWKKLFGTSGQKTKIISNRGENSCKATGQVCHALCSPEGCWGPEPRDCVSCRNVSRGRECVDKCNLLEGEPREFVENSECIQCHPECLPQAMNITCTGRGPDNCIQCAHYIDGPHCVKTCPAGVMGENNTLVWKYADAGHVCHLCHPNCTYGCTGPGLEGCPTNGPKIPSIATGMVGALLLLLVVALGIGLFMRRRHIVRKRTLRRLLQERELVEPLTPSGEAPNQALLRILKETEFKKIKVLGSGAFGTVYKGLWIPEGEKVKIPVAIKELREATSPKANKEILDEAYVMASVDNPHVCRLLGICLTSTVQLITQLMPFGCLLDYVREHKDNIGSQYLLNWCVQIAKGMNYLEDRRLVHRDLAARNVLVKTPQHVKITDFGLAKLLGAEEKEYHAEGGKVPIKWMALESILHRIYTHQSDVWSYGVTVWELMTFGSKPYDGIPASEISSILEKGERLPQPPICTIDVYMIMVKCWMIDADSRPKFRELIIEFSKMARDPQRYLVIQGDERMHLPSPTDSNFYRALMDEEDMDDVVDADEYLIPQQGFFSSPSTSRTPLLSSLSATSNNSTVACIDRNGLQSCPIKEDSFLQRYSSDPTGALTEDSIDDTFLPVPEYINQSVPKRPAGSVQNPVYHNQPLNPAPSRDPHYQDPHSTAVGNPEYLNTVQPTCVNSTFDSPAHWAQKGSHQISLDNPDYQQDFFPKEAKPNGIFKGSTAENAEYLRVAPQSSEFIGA

[8] = target: Follistatin-related protein 3 (Homo sapiens) (UniProt O95633); assay: FSTL3 binders on small-molecule microarrays, primary screen, biochemical, small-molecule microarray, 635 nm fluorescence (AID 1105); settings: FSTL3 binding, higher = more signal;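 further: score merges emission near 667 nm and signal to noise per printed spot across three slides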
Chain of Follistatin-related protein 3 (Homo sapiens) (O95633 whole entry, looked up): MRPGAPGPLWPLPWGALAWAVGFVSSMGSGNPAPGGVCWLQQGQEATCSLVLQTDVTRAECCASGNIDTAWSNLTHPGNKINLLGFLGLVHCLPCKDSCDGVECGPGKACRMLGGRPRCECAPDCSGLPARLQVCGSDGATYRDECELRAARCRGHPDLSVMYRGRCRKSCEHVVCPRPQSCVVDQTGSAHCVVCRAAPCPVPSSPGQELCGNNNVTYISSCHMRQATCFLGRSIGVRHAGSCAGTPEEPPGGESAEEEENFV

[9] = target: Dickkopf-related protein 1 (Homo sapiens) (UniProt O94907); assay: DKK1 binders on small-molecule microarrays, primary screen, biochemical, small-molecule microarray, 635 nm fluorescence scan (AID 1106); settings: DKK1 binding, higher = more signal;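 further: score merges emission near 667 nm with signal to noise over three replicate slides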
Chain of Dickkopf-related protein 1 (Homo sapiens) (O94907 whole entry, looked up): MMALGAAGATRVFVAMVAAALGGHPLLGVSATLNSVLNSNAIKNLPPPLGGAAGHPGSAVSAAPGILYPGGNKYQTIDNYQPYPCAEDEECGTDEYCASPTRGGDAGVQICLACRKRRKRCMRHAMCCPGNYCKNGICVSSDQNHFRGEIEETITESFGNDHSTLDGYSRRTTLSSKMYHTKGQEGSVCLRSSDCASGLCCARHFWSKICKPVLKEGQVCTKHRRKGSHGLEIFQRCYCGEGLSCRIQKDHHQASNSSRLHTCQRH

[10] = test system: Inhibin beta A chain (activin A); assay: INHBA (activin A) binders on microarrays, primary screen, biochemical, small-molecule microarray, 635 nm fluorescence scan (AID 1107); settings: small-molecule microarray binding, higher = more signal;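 further: mouse activin A protein probed at 4.33 µg/mL on printed slides; score merges bound-protein fluorescence near 667 nm with spot signal-to-noise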
[11] = test system: Human papillomavirus type 1a protein E7 (residues 44-93); assay: HPV1a E7 fragment binders on microarrays, primary screen, biochemical, small-molecule microarray, residues 44-93, 635 nm fluorescence (AID 1108); settings: small-molecule microarray binding, fluorescence 635 nm; higher = more signal;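 further: E7 fragment applied at 1 µg/mL in TBST for 1 h at 4 C; score combines spot fluorescence with its signal to noise ratio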
[12] = modulators of HCV replicon luciferase signal, primary screen, HCV replication inhibitor project, Huh7 cells, luciferase reporter (AID 1109); settings: 48 h, higher = more signal;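 further: huh7 hepatoma cells harbouring a luciferase neomycin HCV replicon reporter; luciferase luminescence as measure of HCV replicon replication; test concentration not given here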
[13] = target: Left-right determination factor 2 (Homo sapiens) (UniProt O00292); assay: LEFTY2 binders on small-molecule microarrays, primary screen, biochemical, small-molecule microarray, 635 nm fluorescence scan (AID 1110); settings: LEFTY2 binding, higher = more signal
Chain of Left-right determination factor 2 (Homo sapiens) (O00292 whole entry, looked up): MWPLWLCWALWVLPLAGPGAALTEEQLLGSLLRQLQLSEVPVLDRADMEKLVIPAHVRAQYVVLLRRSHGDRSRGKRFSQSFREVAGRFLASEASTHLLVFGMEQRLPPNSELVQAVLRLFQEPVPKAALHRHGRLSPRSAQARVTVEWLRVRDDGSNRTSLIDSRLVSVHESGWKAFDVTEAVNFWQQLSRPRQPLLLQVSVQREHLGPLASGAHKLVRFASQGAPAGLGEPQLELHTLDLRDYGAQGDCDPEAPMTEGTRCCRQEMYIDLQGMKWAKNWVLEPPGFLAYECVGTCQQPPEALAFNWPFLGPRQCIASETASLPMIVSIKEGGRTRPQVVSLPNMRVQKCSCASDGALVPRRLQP

[14] = target: Calmodulin-1 (Homo sapiens) (UniProt P0DP23); assay: CALM1 binders on microarrays, EGTA buffer, profiling panel, biochemical, small-molecule microarray, Cy5-labelled CALM1 (AID 1111); settings: Cy5-CALM1 binding fluorescence, higher = more signal;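 further: labelled calmodulin applied in Tris saline Tween buffer holding calcium plus EGTA and DTT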
[15] = target: Calmodulin-1 (Homo sapiens) (UniProt P0DP23); assay: calcium-bound CALM1 binders on microarrays, profiling panel, artefact control for SMM control-protein annotation, biochemical, small-molecule microarray, Cy5-labelled CALM1, plus calcium (AID 1112); settings: Cy5-CALM1 binding fluorescence, higher = more signal;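 further: score merges spot fluorescence with signal to noise from triplicate slides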
[16] = small-molecule microarray binders of probe aWnt5a, primary screen, biochemical, biotinylated probe, 635/667 nm fluorescence (AID 1113); settings: higher = more signal;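 further: score merges 667 nm fluorescence intensity with signal-to-noise per printed feature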
[17] = small-molecule microarray binders of probe aShh, primary screen, biochemical, biotinylated probe, 635/667 nm fluorescence (AID 1114); settings: higher = more signal;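 further: probe is biotin-labelled aShh protein from a stem cell growth factor screen; measures binding of labelled protein to compounds printed on the slide; score merges feature fluorescence at 667 nm with signal-to-noise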
[18] = small-molecule microarray binders of probe aNog, primary screen, biochemical, biotinylated probe, 635/667 nm fluorescence (AID 1115); settings: higher = more signal;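 further: probe is biotinylated aNog protein used at 0.15 µg/mL for 1 h at 4 C; z-score combines 667 nm fluorescence of each spot with its signal to noise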
[19] = target: Torsin-1A-interacting protein 1 (Homo sapiens) (UniProt Q5JTV8); assay: LAP1 binders from COS7 cell lysate, primary screen, small-molecule microarray, 635/667 nm fluorescence (AID 1116); settings: COS7-hLAP1 lysate binding, 635 nm fluorescence, higher = more signal
Chain of Torsin-1A-interacting protein 1 (Homo sapiens) (Q5JTV8 whole entry, looked up): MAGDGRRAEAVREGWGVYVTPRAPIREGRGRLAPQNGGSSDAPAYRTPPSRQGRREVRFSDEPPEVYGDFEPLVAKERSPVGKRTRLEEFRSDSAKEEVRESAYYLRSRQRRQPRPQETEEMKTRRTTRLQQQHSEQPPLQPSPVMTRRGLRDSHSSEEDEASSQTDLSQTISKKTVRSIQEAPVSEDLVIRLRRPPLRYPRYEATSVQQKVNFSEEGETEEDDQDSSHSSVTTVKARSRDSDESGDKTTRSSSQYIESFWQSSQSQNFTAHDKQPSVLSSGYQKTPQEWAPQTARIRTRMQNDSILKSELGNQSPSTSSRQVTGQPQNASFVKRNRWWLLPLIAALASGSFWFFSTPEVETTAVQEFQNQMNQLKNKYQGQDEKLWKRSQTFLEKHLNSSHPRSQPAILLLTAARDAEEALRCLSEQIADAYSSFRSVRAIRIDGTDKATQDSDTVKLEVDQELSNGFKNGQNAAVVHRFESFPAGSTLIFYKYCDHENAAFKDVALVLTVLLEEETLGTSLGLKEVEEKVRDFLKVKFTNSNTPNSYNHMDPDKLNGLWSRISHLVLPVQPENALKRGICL

[20] = target: Alpha-bungarotoxin (Bungarus multicinctus) (UniProt P60615); assay: alpha-bungarotoxin binders on microarray, profiling panel, artefact control for SMM control protein annotation, biochemical, small-molecule microarray, Alexa647 label, 635/667 nm fluorescence (AID 1117); settings: alpha-BTX-A647 binding fluorescence, higher = more signal
Chain of Alpha-bungarotoxin (Bungarus multicinctus) (P60615 whole entry, looked up): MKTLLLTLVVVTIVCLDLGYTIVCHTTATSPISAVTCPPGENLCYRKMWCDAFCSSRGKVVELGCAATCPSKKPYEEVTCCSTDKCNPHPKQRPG

| SMILES | composite z-score [1] | composite z-score [2] | composite z-score [3] | z-score [4] | composite z-score [5] | composite z-score [6] | composite z-score [7] | composite z-score [8] | composite z-score [9] | composite z-score [10] | composite z-score [11] | z-score [12] | composite z-score [13] | composite z-score [14] | composite z-score [15] | composite z-score [16] | composite z-score [17] | composite z-score [18] | composite z-score [19] | composite z-score [20] |
| --- | --- | --- | --- | --- | --- | --- | --- | --- | --- | --- | --- | --- | --- | --- | --- | --- | --- | --- | --- | --- |
| CN1C=C(C(=O)OCCS(C)(=O)=O)C(C(=O)OCCS(C)(=O)=O)=CC(CCCO)=CC1C1CC1 (stereo not given) | -0.274 | -0.209 | -0.0925 | 0.788 (inactive) | 0.428 | -0.256 | -0.14 | 0.0695 | -0.596 | -0.0932 | 0.117 | -0.552 | -0.0097 | 0.0991 | -0.0416 | -0.126 | 0.0434 | 0.257 | -0.116 | 0.198 |
| COc1cc(CO)ccc1OC(C)=O | 0.144 | -0.082 | -0.526 | -0.749 (inactive) | 0.171 | 0.536 | 0.558 | 0.516 | 0.668 | 0.167 | 0.464 | -0.147 | 0.388 | 0.0543 | -0.267 | 0.127 | 0.0815 | -0.0615 | 0.47 | 0.298 |
| CCCN1C(=O)[C@@]2(CCC(=O)OC(C)(C)C)N=C(c3ccc(OCCCO)cc3)O[C@H]2c2ccccc21 | 0.902 | -0.243 | 0.713 | 0.478 (inactive) | 0.9 | 1.22 | 0.246 | 0.874 | 0.242 | 1.03 | 1.11 | -2.75 | 0.163 | 0.786 | -0.38 | 0.0044 | -0.0866 | -0.0875 | 0.816 | 0.285 |
| COCCOC(=O)N1C(=O)[C@@]2(c3cc(C#CCC(C(=O)OC)C(=O)OC)ccc31)[C@H](c1ccc(O)cc1)N1[C@H](c3ccccc3)[C@H](c3ccccc3)OC(=O)[C@H]1[C@@H]2C(N)=O | 0.224 | 0.36 | 0.461 | -1.06 (inactive) | 0.833 | 1.06 | 0.212 | 0.825 | 0.417 | 0.626 | 0.698 | -0.633 | 0.715 | 0.537 | -0.259 | 0.0297 | 0.0469 | 1.29 | 1.03 | 0.944 |
| COC(=O)[C@@]1(Cc2ccc(OC)cc2)[C@H]2c3cc(C(=O)N(C)C)n(Cc4c(OC)[nH]cc(C)c4=O)c3C[C@H]2CN1C(=O)c1ccccc1 | 1.04 | 1.8 | 0.628 | -1.07 (inactive) | 0.0004 | -0.208 | 0.197 | 0.037 | -0.41 | 1.23 | -0.117 | -1.1 | 0.464 | 0.352 | -0.117 | -0.16 | -0.352 | -0.248 | 0.808 | -0.0941 |
| COCCOC(=O)N1C(=O)[C@@]2(c3cc(C#CCNC(N)=O)ccc31)[C@H](c1ccc(O)cc1)N1[C@H](c3ccccc3)[C@H](c3ccccc3)OC(=O)[C@H]1[C@@H]2C(=O)Nc1nc2ccccc2s1 | 0.809 | 0.668 | 0.476 | -0.564 (inactive) | 1.14 | 0.306 | 0.228 | 0.85 | 0.562 | 0.815 | 0.793 | 0.171 | 0.691 | 1.41 | 0.707 | -0.0242 | -0.0626 | 0.167 | 0.0164 | 1.1 |
| COc1ccc(CCN2C(=O)[C@@]3(Cc4ccccc42)c2ccccc2C(=O)N(Cc2ccccc2Cl)[C@H]3c2ccc(CO)cc2)cc1 | 1.14 | 0.546 | 0.929 | -0.0194 (inactive) | -0.202 | -1.01 | -1.12 | -0.61 | -0.695 | 0.38 | -0.782 | 0.0889 | -0.622 | 0.102 | 0.45 | -0.176 | -0.138 | -0.272 | 0.0577 | 0.0121 |
| COCCOC(=O)N1C(=O)[C@@]2(c3cc(C#CCNC(N)=O)ccc31)[C@H](C(=O)N1CCN(c3ncccn3)CC1)[C@H]1C(=O)O[C@H](c3ccccc3)[C@H](c3ccccc3)N1[C@@H]2c1ccccc1OCCO | 1.2 | 0.265 | 0.714 | -0.619 (inactive) | 1.13 | 0.0685 | 0.736 | 1.24 | 1.7 | 1.02 | 1.38 | -1.05 | 0.877 | 0.97 | 0.264 | 0.0375 | 0.175 | -0.319 | 0.82 | 0.904 |
| C=CC[C@@]1(C(=O)N2CCOCC2)N=C(c2ccc(OCCCO)cc2)O[C@@H]1c1ccccc1N=[N+]=[N-] | 0.904 | 1.01 | 1.08 | -2.33 (inactive) | 1.31 | 0.951 | 0.279 | 0.606 | 0.174 | 1.16 | 1.45 | -1.82 | 0.37 | 1.83 | 0.904 | 0.171 | -0.043 | 1.82 | 1.47 | 1.8 |
| CC(C)c1ccc(NN2C(C(O)c3c(F)cccc3Cl)C=CC3C(=O)N(c4ccccc4)C(=O)C32)cc1 (stereo not given) | 0.683 | 1.24 | 1.13 | -1.11 (inactive) | 0.62 | 0.852 | 0.389 | 0.766 | -0.247 | 0.945 | 1.23 | -0.242 | 0.0094 | 1.88 | 0.98 | 0.136 | 1.38 | 1.94 | 0.47 | 1.81 |
| O=C(CCN1CCOCC1)c1cccc(O)c1 | 1.63 | 0.191 | -0.399 | 0.964 (inactive) | 1.37 | 1.22 | 1.74 | 1.49 | 1.8 | 1.53 | 0.591 | -3.35 | 1.47 | -0.396 | -1.21 | -0.0372 | -0.123 | -0.158 | 0.0422 | 1.4 |
